Rhodamine autofl – qHTS Assay for Spectroscopic Profiling in Rhodamine Spectral Region. Rhodamine-region fluorescence, 547/598 nm, Tris buffer; hits give high values. 59,000 compounds, 0.05% hits. max dye-equivalent concentration, M; in the data active means max dye-equivalent concentration above about 11 nM; inconclusive means between about 1.1 nM and that limit
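Intrinsic compound fluorescence, ex 547 / em 598 nm, CCD imager. Tris 100 mM pH 8.0; 15 min RT. Output = rhodamine dye-equivalent concentration at each compound concentration.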
A647 fluor – qHTS Assay for Spectroscopic Profiling in A647 Spectral Region; Compound fluorescence, A647 channel (570/671 nm), Tris buffer; max dye-equivalent concentration, M; 59,000 tested, under 10 active
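Each compound's intrinsic fluorescence at 570 nm excitation and 671 nm emission is measured across its concentration series in 100 mM Tris, pH 8.0, after 15 min at room temperature, and reported relative to an A647 curve.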
A488 autofl – qHTS Assay for Spectroscopic Profiling in A488 Spectral Region | compound autofluorescence, A488 spectral region, dye equivalency; Compound Type: qHTS ECL - MLSMR | max dye equivalency, M | 59,000 compounds, 0.1% hits
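Compounds pin-transferred into 100 mM Tris buffer, pH 8.0, incubated 15 min at room temperature, then imaged with 480 nm excitation/540 nm emission filters. Fluorescence converted to Alexa 488 dye-equivalent concentration via an on-plate six-point A488 standard curve.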
TexasRed autofl – qHTS Assay for Spectroscopic Profiling in Texas Red Spectral Region | 59,000 compounds, 0.06% hits | Compound fluorescence, Texas Red channel, 547/618 nm; hits give high values | AID 587, 2007 | max dye-equivalent concentration, M; in the data active means max dye-equivalent concentration above about 10 nM; inconclusive means between about 1.1 nM and that limit
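Dye-equivalent concentrations come from scaling compound signal (ex 547, em 618 nm) to six Texas Red standard concentrations run on every plate, after 15 min room-temperature incubation in pH 8.0 Tris (100 mM).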
Resorufin fluor – qHTS Assay for Spectroscopic Profiling in Resorufin Spectral Region | max dye-equivalent concentration, M | 59,000 compounds, 0.04% hits | Compound fluorescence, resorufin region 547/598 nm, buffer; hits give high values
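Intrinsic fluorescence profiled in the resorufin window (ex 547 nm, em 598 nm) after 15 min at room temperature in pH 8.0 Tris buffer (100 mM); responses normalized against a six-point resorufin standard series as dye-equivalent concentration.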
Fluorescein autfl – qHTS Assay for Spectroscopic Profiling in Fluorescein Spectral Region; Compound autofluorescence, 480/540 nm, fluorescein-equivalent; hits give high values; max fluorescein-equivalent concentration, M; 59,000 compounds, 0.91% hits; in the data active means max fluorescein-equivalent concentration above about 10 nM; inconclusive means between about 1.1 nM and that limit
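First, buffer (100 mM Tris, pH 8.0) dispensed; second, compounds and fluorescein standards pinned in; third, 15 min room-temperature incubation; finally, imaging at ex 480 nm/em 540 nm. Fluorescence normalized against the six-point fluorescein curve.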
Large screens that a line does not name were inactive; ! = repeats disagree. Compounds with a hit are over-represented: about 0.9% of the library has one in this group of screens. Unless noted, how the calls were made is not given here.

CCOC(=O)C1=C(CSc2nc3c(cc2C#N)CN(C)CC3)OC(N)=C(C#N)C1c1ccccc1 (stereo not given)	Fluorescein autfl 3.4e-08M
COc1cc([C@@H]2[C@H]3CN(C)CC=C3C(C#N)=C(N)C2(C#N)C#N)cc2c1OCO2	Fluorescein autfl 1.1e-08M
Cc1ccccc1-c1cncnc1Nc1ccccc1	Fluorescein autfl inconclusive
COc1cccc2c1C(=O)c1c(O)c3c(c(O)c1C2=O)C[C@](O)(C(=O)CO)C[C@H]3O[C@@H]1C[C@H](N)[C@H](O)[C@H](C)O1	Rhodamine autofl 9.8e-08M, A488 autofl 1.3e-08M, TexasRed autofl 9.5e-08M, Resorufin fluor 7.2e-08M, Fluorescein autfl 3e-07M
COc1ccccc1/C=c1\sc2nc(-c3cccs3)nn2c1=O	none
N[C@@H]1C=CC=C(C(=O)O)C1	Fluorescein autfl inconclusive
CCOC(=O)N1CCN(C2=Nc3cccc4cccc2c34)CC1	A488 autofl inconclusive, Fluorescein autfl 4.8e-08M
COc1cc(C(=O)N(CCc2ccccc2)C2CC3CCC(C2)N3C)cc(OC)c1OC (stereo not given)	TexasRed autofl inconclusive
CCCC1C2CN(C(C)C)CC=C2C(C#N)=C(N)C1(C#N)C#N (stereo not given)	A488 autofl inconclusive, TexasRed autofl inconclusive, Fluorescein autfl 5.12e-08M
CCOC(=O)N1CCN(c2ccc(Cl)c(Cl)c2)CC1	none
Cc1c(CCC#N)c(N2CCN(C3CCCCC3)CC2)n2c(nc3ccccc32)c1C#N	Fluorescein autfl 1.07e-08M
CC(=O)N1CCN(C2=Nc3cccc4cccc2c34)CC1	Fluorescein autfl 2.71e-08M
CN1CC=C2C(C#N)=C(N)C(C#N)(C#N)C(c3cccc(Cl)c3Cl)C2C1 (stereo not given)	A488 autofl inconclusive, TexasRed autofl inconclusive, Fluorescein autfl 3.9e-08M
O=C(NC1CCCC1)C(c1ccsc1)N(Cc1ccco1)C(=O)Cc1cccs1 (stereo not given)	Fluorescein autfl 1.11e-08M
O=c1c(O)c(-c2ccc(O)c(O)c2)oc2c(OC[C@H]3O[C@@H](O)[C@@H](O)[C@H](O)[C@@H]3O)c(O)cc(O)c12	none
O=C(O)CCCCn1cnc2c(=S)nc[nH]c21	Fluorescein autfl inconclusive
COc1ccc(NC(=O)N2CCCC3(CCN(C(=O)c4ccc(OC)cc4)CC3)C2)cc1	Fluorescein autfl 2.6e-08M
CN1CC=C2C(C#N)=C(N)C(C#N)(C#N)[C@H](c3cccc(Cl)c3)C2C1 (stereo not given in full)	A488 autofl inconclusive, TexasRed autofl inconclusive, Fluorescein autfl 4.1e-08M
C=C[C@H]1CN2CC[C@@H]1C[C@H]2[C@@H](O)c1ccnc2ccc(OC)cc12	Fluorescein autfl inconclusive
CCC1(C)Cc2c(C#N)c(N)sc(=S)c2CO1 (stereo not given)	Fluorescein autfl 1e-08M
Cn1c(=O)c(NCCO)c2c3c(cccc31)C(=O)c1ccccc1-2	Rhodamine autofl 8.5e-08M, A488 autofl 1.3e-06M, TexasRed autofl inconclusive, Resorufin fluor 5.2e-08M, Fluorescein autfl 2.5e-05M
CSc1c(C#N)c(N)c(C#N)c2c1COC(C)(C)C2	Fluorescein autfl inconclusive
CC(=O)N1C(=O)N(C(C)=O)C2C1N(C(C)=O)C(=O)N2C(C)=O (stereo not given)	none
Cc1cccc2cc3ccc4ccccc4c3cc12	none
Cc1ccc(C)n1Cc1ccc(C(=O)O)cc1	A647 fluor inconclusive, Fluorescein autfl 1.07e-08M
COc1cccc(C2C3CN(C)CC=C3C(C#N)=C(N)C2(C#N)C#N)c1OC (stereo not given)	A488 autofl inconclusive, Fluorescein autfl 5.17e-08M
CSc1ncnc2c1ncn2CC(=O)[C@H]1CC[C@H]2[C@H]3CCC4=CC(=O)CC[C@@]4(C)[C@@H]3CC[C@@]12C	none
CCOC(=O)c1ccc2[nH]cc(C(C)=O)c(=O)c2c1	Fluorescein autfl 2.2e-08M

Assay outcomes from PubChem BioAssay.
